# Assay results as given in PubChem BioAssay (NCATS).
# Records with an inconclusive call do not appear. A call without a number means that no potency is given here. The source made the active and inactive calls. Unless noted, the call rests on the fitted dose curve; in most records, active means well fitted curve in the direction sought with a large enough effect; inconclusive means small, poorly fitted or top-dose-only effect, or another doubt; inactive means no such curve, though single readings can be large; an effect the other way counts as inactive or inconclusive.
# Assays:
# [1] = target: Catechol O-methyltransferase (Homo sapiens) (UniProt P21964); assay: Confirmatory Screen for Target Class Profiling of Small Molecule Inhibitors of Methyltransferases (AID 1745852; calls by dose curve); conditions: MTase-Glo luminescence, SAH detection, recombinant enzyme; measured here: COMT max response; stronger effect = lower value
# [2] = target: Guanidinoacetate N-methyltransferase (Homo sapiens) (UniProt Q14353); assay: as above; conditions: MTase-Glo luminescence, SAH detection, recombinant enzyme; activity change, negative = inhibition: at 85.7 µM (top of the series) unless noted
# [3] = target: Nicotinamide N-methyltransferase (Homo sapiens) (UniProt P40261); assay: as above; conditions: MTase-Glo luminescence, SAH detection, recombinant enzyme; measured here: NNMT max response; stronger effect = lower value
# [4] = target: Phenylethanolamine N-methyltransferase (Homo sapiens) (UniProt P11086); assay: as above; conditions: MTase-Glo luminescence, SAH detection, recombinant enzyme; measured here: PNMT max response; stronger effect = lower value
# [5] = NCATS anti-infectives library activity on HEK293 viability as a counter-qHTS vs the C. elegans viability qHTS (AID 1745854);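 further: HEK293 cells exposed to compounds for 24 hr before the viability read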
# Procedure, shortened: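 Compound titrations (final up to 41.7 uM) were incubated with HEK293 cells for 24 hr at 37C under 5% CO2. Viable cells were quantified with CellTiter-Glo after 10 min at ambient temperature.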
# [6] = target: Nuclear receptor subfamily 1 group I member 3 (Homo sapiens) (UniProt Q14994); assay: Primary qHTS for antagonist of constitutive androstane receptor (CAR) against the NCATS DSHEA and TCM libraries (AID 1794836);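 further: HepG2 cells stably expressing hCAR with CYP2B6 luciferase reporter stimulated by CITCO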
# Procedure, shortened: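 Antagonist mode: CAR reporter luminescence (ONE-Glo) in HepG2-CYP2B6-hCAR cells stimulated with 48 uM CITCO (final) over 24 h at 37 C, compounds titrated; viability read first by CellTiter-Fluor fluorescence.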
# [7] = target: Cytochrome P450 1A2 (Homo sapiens) (UniProt P05177); assay: p450-cyp1a2 (AID 410; calls by dose curve; further: potency means the concentration at half of the fitted maximal effect)
# Procedure, shortened: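 Read-out is luminescence from luciferin produced by CYP1A2 demethylation of Luciferin-ME (100uM, at Km). Detection reagent stopped the 60 min NADPH-dependent reaction; signals were normalized to 57 uM furafylline.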
# [8] = target: Glucocorticoid receptor (Homo sapiens) (UniProt P04150); assay: GR-GFP Redistribution (AID 450;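 active means compounds whose dose series gives a full or clear partial fitted curve of increased nuclear translocation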; further: potency means the concentration at half of the fitted maximal effect); conditions: U2OS GR-GFP nuclear translocation, laser cytometry, 2 h
# [9] = target: Glucocorticoid receptor (Homo sapiens) (UniProt P04150); assay: GR-EFC Redistribution (AID 451; calls by dose curve; further: potency means the concentration at half of the fitted maximal effect); conditions: CHO-K1 GR-EFC translocation, beta-gal luminescence, 2 h
# Procedure, shortened: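 Translocation of GR-ED fusion to nuclear EA restores b-gal, read by luminescence after 1 h room-temperature detection. Engineered CHO-K1 biosensor cells, 1,000/well, exposed 2 h at 37 C to titrations up to 46 uM final.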
# [10] = target: Cytochrome P450 3A4 (Homo sapiens) (UniProt P08684); assay: qHTS Assay for Activators of Cytochrome P450 3A4 (AID 885); further: nearly all actives have a fitted effect of over 65% in size
# Procedure, shortened: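 Luminescent readout of luciferin formed from 25 uM Luciferin-PPXE (KM level) by 20 nM CYP3A4 in 200 mM KPO4, with 60 min NADPH-driven reaction at room temperature after 10 min compound exposure. Ketoconazole (57 uM) defined 100% inhibition.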
# [11] = target: Cytochrome P450 2D6 (Homo sapiens) (UniProt P10635); assay: qHTS Assay for Inhibitors and Substrates of Cytochrome P450 2D6 (AID 891); further: potency means the concentration at half of the fitted maximal effect; nearly all actives have a fitted effect of over 60% in size
# Procedure, shortened: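 Luminescent read-out of luciferin formed by 5 nM human CYP2D6 demethylating 30 uM Luciferin-ME EGE (Km level) over 60 min at room temperature after NADPH regeneration addition. Data normalized to full inhibition by 1.43 uM quinidine.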
# [12] = target: DNA dC->dU-editing enzyme APOBEC-3G (Homo sapiens) (UniProt Q9HC16); assay: qHTS for inhibitors of Vif-A3G interactions: Validation (AID 588379)
# Procedure, shortened: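 Yellow fluorescence (Ex 488, Em 500-530) of Vif-coexpressing HeLa A3G-eYFP cells, scanned by Acumen cytometer, reports blocked A3G degradation. Cells plated at 700/well overnight at 37 deg C before compound addition, then a further overnight compound incubation at 37 deg C.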
# [13] = Viability counterscreen for antagonist of constitutive androstane receptor (CAR) against the NCATS DSHEA and TCM libraries (AID 1794837);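 further: compound exposure lasted 24 h before viability reading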
# Procedure, shortened: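 Cells: HepG2 line carrying CYP2B6 reporter and hCAR, seeded and attached 5 h. Then pin-transferred test substances plus agonist CITCO at 48 uM final; 24 h incubation; fluorogenic viability reagent, 1 h.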
# [14] = Viability counterscreen for agonist of constitutive androstane receptor (CAR) against the NCATS DSHEA and TCM libraries (AID 1794838);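 further: HepG2 cells with CYP2B6 reporter and hCAR plus 0.75 µM PK11195 antagonist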
# Procedure, shortened: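 Cell health was measured as CellTiter-Fluor signal in HepG2-CYP2B6-hCAR cells treated for 24 h with substances alongside the hCAR antagonist PK11195 (0.75 uM final).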
# [15] = target: Nuclear receptor subfamily 1 group I member 3 (Homo sapiens) (UniProt Q14994); assay: Primary qHTS for agonist of constitutive androstane receptor (CAR) against the NCATS DSHEA and TCM libraries (AID 1794839); conditions: Potency: CAR antagonist co-added at 0.75 µM unless noted; further: potency means the concentration at half of the fitted maximal effect
# Procedure, shortened: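 qHTS, agonist mode: HepG2-CYP2B6-hCAR, 2,500 cells/well, 5 h attach; cpds + PK11195 0.75 µM final; 24 h, 37 °C, 5% CO2. Readouts: CellTiter-Fluor (405/540 nm), then ONE-Glo luminescence.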
# [16] = HepG2 viability counterscreen (readout 2: ATP content) against the NCATS DSHEA and TCM libraries (AID 1794840)
# Procedure, shortened: (§1)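 Same wells read twice: first fluorescence from cleaved GF-AFC substrate (25 uM final, 30 min, 37C) for live-cell protease, then CellTiter-Glo luminescence after 30 min at room temperature for ATP. HepG2 cells were exposed ~24 h to substances.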
# [17] = HepG2 viability counterscreen (readout 1: protease activity) against the NCATS DSHEA and TCM libraries (AID 1794841);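 further: cells exposed to compounds for about 24 h before the protease read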
# Procedure, shortened: as §1
# [18] = target: Cytochrome P450 2D6 (Homo sapiens) (UniProt P10635); assay: qHTS for inhibitors of CYP2D6 against the NCATS DSHEA and TCM libraries (AID 1919972); further: potency means the concentration at half of the fitted maximal effect
# Procedure, shortened: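 qHTS, concentration–response format with most substances from 19.5 nM. CYP2D6 + pro-luciferin substrate, 15 min with compound, then 1x NADPH regen, 30–45 min RT dark. Glo detection 30 min, luminescence. Quinidine control.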
# [19] = target: Cytochrome P450 2C19 (Homo sapiens) (UniProt P33261); assay: qHTS for inhibitors of CYP2C19 against the NCATS DSHEA and TCM libraries (AID 1919974)
# Procedure, shortened: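 Isoform-specific enzyme and substrate levels; enzyme-free wells as background. Reaction: 1x NADPH regenerating system, 30-45 min, room temperature, shielded from light; luminescent detection reagent added, 30 min.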
# [20] = KB-3-1 P-gp reporter qHTS against the NCATS DSHEA and TCM libraries (AID 1919975)
# Procedure, shortened: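 KB-3-1 parental line, 1536-well qHTS: cells seeded, ~4 h attachment, pintool compound addition, ~72 h at 37C, then CellTiter-Glo, 30 min RT, luminescence. Concentration-response format.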
# [21] = target: Cytochrome P450 1A2 (Homo sapiens) (UniProt P05177); assay: qHTS for inhibitors of CYPIA2 against the NCATS DSHEA and TCM libraries (AID 1919976); further: potency means the concentration at half of the fitted maximal effect
# Procedure, shortened: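 Furafylline served as the plate control. Compounds met CYP1A2 and pro-luciferin substrate 15 min before NADPH regeneration solution (1x) was added; after 30-45 min at RT, P450-Glo reagent was added for 30 min and luminescence was measured.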
# [22] = KB-8-5-11 P-gp reporter qHTS against the NCATS DSHEA and TCM libraries (AID 1919977)
# Procedure, shortened: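 KB-8-5-11, 500 cells/well, DMEM/10% FBS without colchicine; 4 h attach; cpd titrations, 72 h, 37C/5% CO2; CellTiter-Glo, 30 min RT, luminescence.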
# [23] = qHTS Counterscreen for compound interference against the NCATS DSHEA and TCM libraries (AID 1919978); conditions: firefly luciferase detection reagent interference, luminescence;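 further: compounds preincubated with 1 µM D-luciferin or buffer before detection reagent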
# Procedure, shortened: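 Compounds, titrated from 19.5 nM to 39.8 uM final, were pinned onto 1 uM D-luciferin or plain 100 mM potassium phosphate. After 15 min at room temperature, luciferin detection reagent was added for 30 min before the luminescence read.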
# [24] = Dual reporter qHTS for agonist of Pregnane X Receptor (hPXR) against the NCATS DSHEA and TCM libraries: Fluorescence readout (AID 1920058)
# Procedure, shortened: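 In this qHTS counter-read, reporter-bearing HepG2 cells in charcoal-stripped serum received substances for approximately 24 h before viability was assessed fluorometrically with CellTiter-Fluor.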
# [25] = target: Nuclear receptor subfamily 1 group I member 2 (Homo sapiens) (UniProt O75469); assay: Dual reporter qHTS for agonist of Pregnane X Receptor (hPXR) against the NCATS DSHEA and TCM libraries: Luminescence readout (AID 1920059)
# Procedure, shortened: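 Luminescent PXR reporter read (ONE-Glo) after a CellTiter-Fluor viability read, following 24 h, 37C treatment of HepG2 cells stably carrying hPXR-Luc.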
# [26] = target: Nuclear receptor subfamily 1 group I member 2 (Homo sapiens) (UniProt O75469); assay: Dual reporter qHTS for antagonist of Pregnane X Receptor (hPXR) against the NCATS DSHEA and TCM libraries: Luminescence Readout (AID 1920060);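 further: HepG2 cells carrying hPXR luciferase reporter stimulated with rifampicin at 2 µM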
# Procedure, shortened: (§2)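 In antagonist mode, 2 uM rifampicin was added to hPXR-Luc HepG2 cells alongside test substances, incubated 24 h at 37 C; luminescence gave reporter activity, and CellTiter-Fluor fluorescence (405/540 nm) gave viability.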
# [27] = Dual reporter qHTS for antagonist of Pregnane X Receptor (hPXR) against the NCATS DSHEA and TCM libraries: Fluorescence Readout (AID 1920061)
# Procedure, shortened: as §2
# Sequence of Nicotinamide N-methyltransferase (Homo sapiens) (P40261 whole entry, looked up): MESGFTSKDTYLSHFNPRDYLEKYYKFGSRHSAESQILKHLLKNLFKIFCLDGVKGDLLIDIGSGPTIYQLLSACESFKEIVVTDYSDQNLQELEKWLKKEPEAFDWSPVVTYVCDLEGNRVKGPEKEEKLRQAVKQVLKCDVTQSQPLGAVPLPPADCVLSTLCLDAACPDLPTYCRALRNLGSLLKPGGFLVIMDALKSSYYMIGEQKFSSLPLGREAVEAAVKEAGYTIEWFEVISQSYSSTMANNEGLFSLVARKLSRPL
# Sequence of Cytochrome P450 1A2 (Homo sapiens) (P05177 whole entry, looked up): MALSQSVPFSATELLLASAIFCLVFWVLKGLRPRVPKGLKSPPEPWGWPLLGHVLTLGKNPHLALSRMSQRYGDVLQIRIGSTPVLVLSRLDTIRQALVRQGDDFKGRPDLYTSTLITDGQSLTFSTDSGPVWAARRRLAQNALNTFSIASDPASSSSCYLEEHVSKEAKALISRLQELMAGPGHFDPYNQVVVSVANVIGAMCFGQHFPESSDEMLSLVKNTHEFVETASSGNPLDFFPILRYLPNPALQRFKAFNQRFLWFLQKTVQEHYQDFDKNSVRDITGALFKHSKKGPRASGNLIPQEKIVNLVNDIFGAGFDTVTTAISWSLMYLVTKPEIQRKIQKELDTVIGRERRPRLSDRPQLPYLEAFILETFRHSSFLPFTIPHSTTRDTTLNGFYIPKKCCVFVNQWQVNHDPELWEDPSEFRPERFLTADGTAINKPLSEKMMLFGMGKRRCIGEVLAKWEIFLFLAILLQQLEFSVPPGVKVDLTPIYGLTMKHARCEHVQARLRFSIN
# Sequence of Cytochrome P450 2D6 (Homo sapiens) (P10635 whole entry, looked up): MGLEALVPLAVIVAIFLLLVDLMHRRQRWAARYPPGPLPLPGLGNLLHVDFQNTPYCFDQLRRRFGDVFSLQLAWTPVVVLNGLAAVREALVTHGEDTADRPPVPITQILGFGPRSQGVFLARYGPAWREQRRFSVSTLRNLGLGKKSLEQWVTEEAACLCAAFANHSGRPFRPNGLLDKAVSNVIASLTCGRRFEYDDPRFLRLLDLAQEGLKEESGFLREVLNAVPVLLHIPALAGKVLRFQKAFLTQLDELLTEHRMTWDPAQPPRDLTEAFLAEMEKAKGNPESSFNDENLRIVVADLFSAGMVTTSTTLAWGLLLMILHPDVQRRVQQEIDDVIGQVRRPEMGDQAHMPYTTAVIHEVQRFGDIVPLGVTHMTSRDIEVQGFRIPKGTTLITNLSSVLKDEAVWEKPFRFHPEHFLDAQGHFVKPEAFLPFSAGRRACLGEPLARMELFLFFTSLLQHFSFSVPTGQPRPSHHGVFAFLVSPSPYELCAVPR
# Sequence of Nuclear receptor subfamily 1 group I member 2 (Homo sapiens) (O75469 whole entry, looked up): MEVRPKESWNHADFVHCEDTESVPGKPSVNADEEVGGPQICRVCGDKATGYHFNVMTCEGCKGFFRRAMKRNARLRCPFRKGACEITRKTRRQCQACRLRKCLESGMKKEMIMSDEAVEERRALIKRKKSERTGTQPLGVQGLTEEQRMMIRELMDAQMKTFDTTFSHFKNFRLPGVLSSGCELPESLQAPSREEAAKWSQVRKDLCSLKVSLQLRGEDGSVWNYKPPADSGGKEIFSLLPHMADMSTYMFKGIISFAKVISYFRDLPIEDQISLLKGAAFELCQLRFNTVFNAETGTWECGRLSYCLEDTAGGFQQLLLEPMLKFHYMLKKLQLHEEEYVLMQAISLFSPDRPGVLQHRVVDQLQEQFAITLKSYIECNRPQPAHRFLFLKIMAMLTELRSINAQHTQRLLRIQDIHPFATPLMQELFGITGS
# Sequence of Catechol O-methyltransferase (Homo sapiens) (P21964 whole entry, looked up): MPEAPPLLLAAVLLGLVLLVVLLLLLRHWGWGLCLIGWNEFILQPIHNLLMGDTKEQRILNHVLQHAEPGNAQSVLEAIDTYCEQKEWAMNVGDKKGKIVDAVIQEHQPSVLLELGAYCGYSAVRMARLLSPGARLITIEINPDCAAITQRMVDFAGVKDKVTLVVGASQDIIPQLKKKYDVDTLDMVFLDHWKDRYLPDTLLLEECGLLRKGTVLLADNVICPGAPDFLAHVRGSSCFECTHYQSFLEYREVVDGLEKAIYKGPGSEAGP
# Sequence of Phenylethanolamine N-methyltransferase (Homo sapiens) (P11086 whole entry, looked up): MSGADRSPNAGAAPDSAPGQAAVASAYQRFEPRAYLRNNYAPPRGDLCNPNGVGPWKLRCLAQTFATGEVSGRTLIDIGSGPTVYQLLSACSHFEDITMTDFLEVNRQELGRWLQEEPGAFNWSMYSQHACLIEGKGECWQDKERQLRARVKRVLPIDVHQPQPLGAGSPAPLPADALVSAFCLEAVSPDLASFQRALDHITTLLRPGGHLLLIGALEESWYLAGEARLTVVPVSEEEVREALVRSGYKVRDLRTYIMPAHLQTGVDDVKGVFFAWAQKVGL
# Sequence of Nuclear receptor subfamily 1 group I member 3 (Homo sapiens) (Q14994 whole entry, looked up): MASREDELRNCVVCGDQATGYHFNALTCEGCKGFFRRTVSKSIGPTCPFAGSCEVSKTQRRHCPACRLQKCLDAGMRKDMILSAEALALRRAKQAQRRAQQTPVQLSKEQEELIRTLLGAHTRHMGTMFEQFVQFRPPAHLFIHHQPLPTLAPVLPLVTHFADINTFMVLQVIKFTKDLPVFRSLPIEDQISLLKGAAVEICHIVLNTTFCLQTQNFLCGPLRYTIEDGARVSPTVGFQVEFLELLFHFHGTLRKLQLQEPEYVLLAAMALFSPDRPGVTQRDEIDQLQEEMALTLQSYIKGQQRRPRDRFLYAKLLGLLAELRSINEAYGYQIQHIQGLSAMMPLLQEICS
# Sequence of Glucocorticoid receptor (Homo sapiens) (P04150 whole entry, looked up, the tested form may be a part): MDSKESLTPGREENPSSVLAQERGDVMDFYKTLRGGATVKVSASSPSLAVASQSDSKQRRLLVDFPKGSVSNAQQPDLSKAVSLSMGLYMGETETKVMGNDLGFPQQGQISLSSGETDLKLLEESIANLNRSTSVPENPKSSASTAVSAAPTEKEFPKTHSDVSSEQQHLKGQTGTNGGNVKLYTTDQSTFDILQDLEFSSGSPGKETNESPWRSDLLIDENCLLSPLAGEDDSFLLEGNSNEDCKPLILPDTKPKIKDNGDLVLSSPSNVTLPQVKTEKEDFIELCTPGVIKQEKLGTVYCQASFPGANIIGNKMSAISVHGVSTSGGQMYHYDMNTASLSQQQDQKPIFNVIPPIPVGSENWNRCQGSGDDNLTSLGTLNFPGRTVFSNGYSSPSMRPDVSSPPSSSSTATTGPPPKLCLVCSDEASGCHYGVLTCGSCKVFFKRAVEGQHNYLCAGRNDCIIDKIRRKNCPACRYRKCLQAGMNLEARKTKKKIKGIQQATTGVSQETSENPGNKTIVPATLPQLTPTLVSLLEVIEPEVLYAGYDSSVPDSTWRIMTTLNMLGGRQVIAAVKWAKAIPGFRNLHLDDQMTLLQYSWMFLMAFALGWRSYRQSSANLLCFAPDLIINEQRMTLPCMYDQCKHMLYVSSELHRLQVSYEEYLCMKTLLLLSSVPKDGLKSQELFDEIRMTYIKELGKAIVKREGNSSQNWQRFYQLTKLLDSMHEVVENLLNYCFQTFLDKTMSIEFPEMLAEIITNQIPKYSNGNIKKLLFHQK
# Sequence of Cytochrome P450 3A4 (Homo sapiens) (P08684 whole entry, looked up): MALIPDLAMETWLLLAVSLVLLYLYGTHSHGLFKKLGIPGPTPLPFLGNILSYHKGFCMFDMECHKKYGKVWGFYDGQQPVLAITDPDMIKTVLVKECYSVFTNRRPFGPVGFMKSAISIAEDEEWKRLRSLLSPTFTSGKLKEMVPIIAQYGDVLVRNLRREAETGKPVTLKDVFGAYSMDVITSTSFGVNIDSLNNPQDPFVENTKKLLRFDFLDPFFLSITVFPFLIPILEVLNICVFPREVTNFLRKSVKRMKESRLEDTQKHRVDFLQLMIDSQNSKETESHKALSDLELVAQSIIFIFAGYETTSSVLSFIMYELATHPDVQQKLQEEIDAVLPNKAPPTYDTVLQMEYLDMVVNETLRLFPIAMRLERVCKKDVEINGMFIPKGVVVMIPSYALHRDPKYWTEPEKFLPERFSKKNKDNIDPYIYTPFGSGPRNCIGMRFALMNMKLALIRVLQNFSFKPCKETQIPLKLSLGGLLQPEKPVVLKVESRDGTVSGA
# Sequence of Cytochrome P450 2C19 (Homo sapiens) (P33261 whole entry, looked up, canonical isoform): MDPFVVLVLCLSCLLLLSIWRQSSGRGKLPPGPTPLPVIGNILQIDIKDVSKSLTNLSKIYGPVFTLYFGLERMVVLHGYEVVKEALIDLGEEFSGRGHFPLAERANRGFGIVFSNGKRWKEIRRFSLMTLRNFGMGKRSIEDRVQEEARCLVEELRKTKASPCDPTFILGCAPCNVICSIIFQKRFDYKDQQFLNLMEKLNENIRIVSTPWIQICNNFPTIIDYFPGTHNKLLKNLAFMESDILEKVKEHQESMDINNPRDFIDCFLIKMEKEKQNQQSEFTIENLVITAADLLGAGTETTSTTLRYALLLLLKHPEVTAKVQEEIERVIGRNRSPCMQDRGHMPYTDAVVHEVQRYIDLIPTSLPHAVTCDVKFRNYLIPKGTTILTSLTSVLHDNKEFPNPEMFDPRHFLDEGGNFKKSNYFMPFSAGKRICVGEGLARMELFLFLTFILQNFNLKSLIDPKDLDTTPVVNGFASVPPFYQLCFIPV
# Sequence of DNA dC->dU-editing enzyme APOBEC-3G (Homo sapiens) (Q9HC16 whole entry, looked up): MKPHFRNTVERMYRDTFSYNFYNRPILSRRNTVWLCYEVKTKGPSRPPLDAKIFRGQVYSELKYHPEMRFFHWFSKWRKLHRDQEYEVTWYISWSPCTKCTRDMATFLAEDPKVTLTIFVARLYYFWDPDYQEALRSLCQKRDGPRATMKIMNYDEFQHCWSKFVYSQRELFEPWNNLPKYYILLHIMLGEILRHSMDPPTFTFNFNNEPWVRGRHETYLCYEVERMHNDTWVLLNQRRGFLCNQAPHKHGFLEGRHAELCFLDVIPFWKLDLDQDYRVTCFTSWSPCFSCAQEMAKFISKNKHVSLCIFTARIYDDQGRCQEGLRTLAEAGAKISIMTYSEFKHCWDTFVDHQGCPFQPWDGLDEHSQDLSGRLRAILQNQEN
structure (smiles),measurement,setting,value
COc1ccc(-c2cc3c(cn2)CN(C)CCN3)cn1,activity,[1],1.58%
same,"activity change, negative = inhibition",[2],-1.54% [at 114 µM]
same,activity,[3],-5.95%
same,activity,[4],-1.09%
NC(=O)c1ccc(N2CC3CCC(C2)N3CC(F)(F)F)nn1,activity,[1],10.2%
same,"activity change, negative = inhibition",[2],9.09%
same,activity,[3],-22.1%
same,activity,[4],10.9%
CC(=O)NC[C@H]1C[C@@H]2CCN1C[C@@H]2c1cc(-c2ccc3ccccc3c2)nn1C,activity,[1],4.95%
same,"activity change, negative = inhibition",[2],4.16%
same,activity,[3],1.11%
same,activity,[4],2.7%
O=C(Nc1ccccc1F)N[C@H]1N=C(c2ccccc2)c2ccccc2NC1=O,Potency,[5],inactive
CC[C@H]1CN2CC[C@H]1C[C@@H]2CNCc1ccc(-c2ccccc2)cc1,activity,[1],3.75%
same,"activity change, negative = inhibition",[2],4.44%
same,activity,[3],4.25%
same,activity,[4],-4.01%
COc1cc(-c2oc3cc(O)cc(O)c3c(=O)c2O)ccc1O,Potency,[6],inactive
COc1cc2c(cc1O)C[C@H]1c3c(cc(OC)c(O)c3-2)CCN1C,Potency,[7],10 µM (active)
same,Potency,[8],> 46 µM (inactive)
same,Potency,[9],> 46 µM (inactive)
same,Potency,[10],inactive
same,Potency,[11],6.31 µM (active)
same,outcome,[12],inactive
same,Potency,[6],inactive
same,outcome,[13],inactive
same,outcome,[14],inactive
same,Potency,[15],12.6 µM (active)
same,outcome,[16],inactive
same,outcome,[17],inactive
same,Potency,[18],5.01 µM (active)
same,Potency,[19],3.98 µM (active)
same,outcome,[20],inactive
same,Potency,[21],10 µM (active)
same,Potency,[22],inactive
same,max response,[23],-3.09% (inactive)
same,outcome,[24],inactive
same,Potency,[25],inactive
same,outcome,[26],inactive
COc1cc2c(cc1O)CC1NCCc3cc(OC)c(OC)c-2c31 (stereo not drawn),Potency,[6],inactive
same,outcome,[13],inactive
same,outcome,[14],inactive
same,Potency,[15],inactive
same,outcome,[16],inactive
same,outcome,[17],inactive
same,Potency,[18],6.31 µM (active)
same,outcome,[20],inactive
same,Potency,[21],15.8 µM (active)
same,Potency,[22],inactive
same,max response,[23],-2.18% (inactive)
same,outcome,[24],inactive
same,Potency,[25],inactive
same,outcome,[26],inactive
same,outcome,[27],inactive
C=C1C[C@@]23CC[C@H]4[C@@](C)(CCC[C@@]4(C)C(=O)O[C@@H]4O[C@H](CO)[C@@H](O)[C@H](O)[C@H]4O)[C@@H]2CC[C@]1(O[C@@H]1O[C@H](CO)[C@@H](O)[C@H](O[C@@H]2O[C@H](CO)[C@@H](O)[C@H](O)[C@H]2O)[C@H]1O[C@@H]1O[C@@H](C)[C@H](O)[C@@H](O)[C@H]1O)C3,Potency,[6],inactive
same,Potency,[22],inactive
CC/C=C\C/C=C\C/C=C\CCCCCCCC(=O)O,Potency,[6],inactive
same,Potency,[22],inactive
